Source: PubChem (National Center for Advancing Translational Sciences (NCATS))
BRCT PPI green = inhibitors of human BRCA1 BRCT-phosphoprotein interaction (green fluorophore); P38398; BRCA1 BRCT-phosphopeptide binding, green fluorescence polarization; Potency, µM (highest dose often 76.9 µM), most hits filed as inhibitors; actives 0.05% (n = 75,000); AID 875
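Compounds were incubated for 12 min at room temperature with a complex of 100 nM fluorescein-tagged pBACH1 decapeptide and 250 nM His-tagged BRCT protein. Buffer was phosphate pH 7.3 with EDTA, DTT and Tween 20. Disruption of binding lowers the polarization signal.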
Hsp90 Hop PPI = changes Hsp90-Hop TPR2A binding signal, up or down; AlphaScreen TPR2A-His6 binding biotin-Hsp90 C-terminal peptide; Potency, µM (highest dose often 57 µM); actives 0.44% (n = 71,000); AID 595; active = well fitted curve in either direction with a large enough effect; inconclusive = small, poorly fitted or top-dose-only effect, or another doubt
Tau fil binding = binds recombinant human tau filaments; AID 596; actives 2% (n = 71,000); recombinant tau filaments, thioflavin S fluorescence, 15 h; filaments grown with octadecylsulfate alongside compound; P10636; Potency, µM (series often up to 57.1 µM);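 also: actives lower thioflavin S fluorescence by blocking filaments or displacing dye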
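His-tagged recombinant human tau (exons 2, 3 and 10 included), 1 uM, was induced to fibrillize by 30 uM sodium octadecylsulfate with compound present. After 15 h at 37 C, thioflavine S fluorescence (ex 450, em 510 nm) was read.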
Pol III holo inh = inhibitors of bacterial DNA polymerase III holoenzyme. actives 0.25% (n = 71,000). Potency, µM (titrated, usually from 57.1 µM). reconstituted DNA polymerase III holoenzyme replication, biochemical
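Reconstituted *E. coli* holoenzyme (0.35 nM Pol III, 1 nM beta, 154 nM SSB, 2 nM primase) was preincubated with compound for 15 min at RT. Synthesis on 1.4 nM ssM13Gori ran 35 min, then was stopped with PicoGreen/EDTA and read as dsDNA fluorescence.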
YjeE inh = displaces an ADP probe from E. coli YjeE (TsaE). actives 0.05% (n = 71,000). AID 605. P0AF67. purified YjeE enzyme, qHTS inhibition assay. Potency, µM
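Fluorescence polarization of a BODIPY Texas Red–ADP probe (2 uM) bound to purified YjeE (10 uM) was read after 15 min room-temperature incubation with compounds. Loss of polarization marks inhibitors; ADP serves as titrated control.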
BRCT inh red = BRCT-phosphoprotein interaction inhibition (red fluorophore); actives 0.03% (n = 75,000); BRCT-phosphopeptide binding, red fluorescence polarization; P38398; Potency, µM (highest dose often 76.9 µM), usual class: inhibitors; AID 892
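Rhodamine-labelled pBACH1 10-mer (100 nM) bound to BRCT domain (100 nM) at pH 7.3; compounds incubated 12 min room temperature, polarization read. Free peptide defines full inhibition; unlabelled decapeptide titrated as control.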
A number is an active result; . = inactive; ? = inconclusive; / = not tested or not shown; [ ] = remark or other dose. An excerpt weighted towards active compounds, which were near 2.3% of everything screened. Unless noted, calls follow the shape of the dose curve; as a rule, active = well fitted curve in the direction sought with a large enough effect; inconclusive = small, poorly fitted or top-dose-only effect, or another doubt; inactive = no such curve, though single readings can be large; an effect the other way counts as inactive or inconclusive.

SMILES	BRCT PPI green	Hsp90 Hop PPI	Tau fil binding	Pol III holo inh	YjeE inh	BRCT inh red
O=C(NC1CCCC1)C(c1cccs1)N(Cc1ccco1)C(=O)c1csnn1 (stereo not drawn)	.	.	.	.	.	.
O=C(NC1CCS(=O)(=O)C1)OC1CCCCC1 (stereo not drawn)	.	.	.	0.501µM	.	.
CN(C)c1ccc(NC(=O)c2ccc(COc3cccc(Cl)c3)o2)cc1	.	?	7.9µM	.	.	.
Cc1ccc(C)n1-c1ccc(N2CCOCC2)cc1	.	?	25.1µM	.	.	.
COC(=O)NC1CCS(=O)(=O)C1 (stereo not drawn)	.	.	.	.	.	.
Oc1ccc2ccccc2c1/C=C\c1ccc2c(Br)cc(Br)c(O)c2n1	.[15.4 µM]	.[11 µM]	2.51µM	.[11.4 µM]	.	.[15.4 µM]
COc1ccc(CC(=O)Nc2ccc(-c3noc(COc4ccccc4C)n3)cc2)cc1	.	.	.	.	.	.
COc1ccc(Oc2ncc3nc(-c4cc(F)cc(F)c4)c(=O)n(C4CC4)c3n2)cc1	.	.	20µM	.	.	.
CC(=O)c1cccc(NC(=O)Nc2ccc3c(c2)N(C)C(=O)CS3)c1	.	.	15.8µM	.	.	.
S=C(c1ccc(-c2cccc(Cl)c2)o1)N1CCOCC1	.	.	16µM	.	.	.
COc1ccc2oc(=O)c(C(=O)N3CCN(c4ccccc4)CC3)cc2c1	.	.	.	.	.	.
COCCOC(=O)C(C#N)c1nc2ccccc2nc1N1CCN(Cc2ccccc2)CC1 (stereo not drawn)	.	.	?	.	.	.
COc1ccc(Cl)cc1NC(=O)C1CCCN(S(=O)(=O)c2cccc3nonc23)C1 (stereo not drawn)	.	.	25µM	.	.	.
O=c1c(-c2cccc(F)c2)nc2cncnc2n1-c1ccccc1	.	.	.	.	.	.
c1ccc2c(N3CCCC3)nc(-c3ccncc3)nc2c1	.	.	.	.	.	.
C=CCn1c2ccccc2c2nnc(SCN3C(=O)c4ccccc4C3=O)nc21	.	.[11 µM]	?	.[11.4 µM]	.	.
COc1ccccc1N1CCN(S(=O)(=O)c2cccc3nsnc23)CC1	.	.	.	.	.	.
Cc1sc(N)c(C(=O)c2cccc(C(F)(F)F)c2)c1C	.	?	32µM	.	.	.
COc1cc(NS(C)(=O)=O)c(OC)cc1NC(=O)c1ccccc1	.	.	16µM	.	.	.
O=C(Nc1ccc2c(c1)OCO2)c1cc2ncc(Br)cn2n1	.	.	25µM	.	.	.
c1csc(-c2nc3ccccc3[nH]2)c1	.	.	.	.	.	.
Cn1cc(C2=C(c3cn(CCCSC(=N)N)c4ccccc34)C(=O)NC2=O)c2ccccc21	.	/	/	/	/	.
COc1ccc(C(=O)N2c3cc4c(cc3C(C)=CC2(C)C)OCO4)cc1	.	.	16µM	.	.	.
O=c1c(-c2cccs2)nc2cnc(N3CCOCC3)nc2n1-c1ccccc1	.	3.2µM	.	.	.	.
CN1C(=O)CSc2ccc(NC(=O)N3CCOCC3)cc21	.	.	?	.	.	.
SMILES	BRCT PPI green	Hsp90 Hop PPI	Tau fil binding	Pol III holo inh	YjeE inh	BRCT inh red
CCOC(=O)N1CCN(c2nc3ccccc3nc2C(C#N)S(=O)(=O)c2ccc(C)cc2)CC1 (stereo not drawn)	.	.	.	.	.	.
COCCn1c(=O)c(-c2cc(F)cc(F)c2)nc2cnc(Nc3cccc(OC)c3)nc21	.	.	.	.	.	.
C[C@@]12CC[C@@H]3c4ccc(O)cc4CC[C@H]3[C@H]1C[C@@H](O)[C@H]2O	.	.	.	.	.	.
COc1cccc(Nc2ncc3nc(C)c(=O)n(C)c3n2)c1	.	.	13µM	.	.	.
CC(C)N(CCNC(=O)c1ccc(Cc2nc3ccccc3[nH]2)cc1)C(C)C	.	/	/	/	/	.
COC(=O)C/C=C\[C@@H](C)[C@@H](/C=N\OC[C@@H](O)[C@H]1O[C@H]2OC(C)(C)O[C@H]2[C@@H]1O)NS(=O)(=O)c1ccc(C)cc1	.[15.4 µM]	/	/	/	/	.[15.4 µM]
Cc1c(CN(C)C)c2c(n1C)C(=O)c1ccc(Br)cc1-2	.	.	2.51µM	.	.	.
CCCCOC(=O)C(C#N)c1nc2ccccc2nc1N1CCN(Cc2ccc3c(c2)OCO3)CC1 (stereo not drawn)	.	.	0.4µM	.	.	.
O=Cc1ccc(OC2C=CC(c3ccccc3)OC2CO)cc1 (stereo not drawn)	.[15.4 µM]	/	/	/	/	.[15.4 µM]
COc1cc(C(=O)O[C@@H]2CC(C)=CC[C@@]3(C)CC[C@](O)(C(C)C)[C@H]23)ccc1O	/	.	39.8µM	.	.	/
COc1ccc2oc(=O)c(C(=O)N3CCN(c4ccccc4C)CC3)cc2c1	.	.	16µM	.	.	.
CCOC(=O)c1cnc2c(C(=O)OC)cccc2c1NCc1ccco1	.	.	13µM	.	.	.
C=CC1=C(C)C2=NC1=CC1=NC(=CC3=NC(=CC4=NC(=C2)C(C)=C4CCC(=O)O)C(CCC(=O)O)=C3C)C(C=C)=C1C.[Zn]	?	5µM	0.79µM	25µM	79µM	32µM
N#Cc1cccc(NC(=O)N2CC[C@@]3(CCCN(C(=O)c4ccncc4)C3)C2)c1	.	.	.	.	.	.
CN1CCC[C@@H]1c1cccnc1.O=C(O)c1ccccc1O.O=C([OH2+])c1ccccc1O.O=C([OH2+])c1ccccc1O.O=C([OH2+])c1ccccc1O.[Cu]	.[15.4 µM]	.[11 µM]	.[11.4 µM]	.[11.4 µM]	.	.[15.4 µM]
Cc1ccc(CCNC(=O)C2CCCN2S(=O)(=O)c2ccc3c(c2)CCC(=O)N3)cc1 (stereo not drawn)	.	.	.	.	.	.
CC(=O)c1c(COC(=O)c2cccnc2)nc2ccccc2[n+]1[O-]	.	.	20µM	.	.	.
CO[C@H]1[C@H](O[C@H]2O[C@@H](C)[C@@H](O[C@@H]3C[C@](C)(O)[C@H](O)[C@H](C)O3)[C@@H](N(C)C)[C@@H]2O)[C@@H](CC=O)C[C@@H](C)[C@@H](O[C@H]2CC[C@H](N(C)C)[C@H](C)O2)/C=C\C=C/C[C@@H](C)OC(=O)C[C@H]1O	.	.	.	.	.	.
CN1c2ccccc2C(C)(C)C12C=Cc1cc(O)ccc1O2 (stereo not drawn)	.	?	25µM	.	?	.
CCOCC(=O)Nc1nc2ccc(OC)cc2s1	.	.	.	.	.	.
CCOC(=O)CSc1nc2ccccc2c(=O)n1C1CCCC1	.	.	.	.	.	.
CCOc1ccc2nc3sc(C(=O)N4CCN(C)CC4)c(N)c3cc2c1	.	.	?	.	.	.
COc1ccc(Oc2cn[nH]c2-c2ccc(O)cc2O)cc1	.	.	.	.	.	.
O=C(c1ccccc1)N1CCN(c2ccc(NCc3ccc4c(c3)OCO4)cc2)CC1	.	?	32µM	.	.	.
COc1ccc(OC)c(Nc2nc(-c3sc(N)nc3C)cs2)c1	.	?	10µM	.	.	.
